# Data published in PubChem BioAssay (EPA / NIEHS).
# “And” between values parts separate entries of the source, which are not always exact repeats. Identical values can stand only once. Results filed as inconclusive are left out. The source made the active and inactive calls. Rule for the calls, unless noted: active = hit-call score of the fitted dose curve at least 0.9, where 1 is the maximum; inconclusive = response in the unintended direction; inactive = score below 0.9.
# Legend:
# [1] = biological target: Cytochrome P450 2C18 (Homo sapiens) (UniProt P33260); test: NVS_ADME_hCYP2C18: NovaScreen (NVS) CYP450-related Enzyme Activity (ADME) Assay for human CYP2C18 (AID 2283103; active = hit-call score of the fitted dose curve at least 0.9, where 1 is the maximum; inactive = score below 0.9)
# Chain of Cytochrome P450 2C18 (Homo sapiens) (P33260 whole entry, looked up): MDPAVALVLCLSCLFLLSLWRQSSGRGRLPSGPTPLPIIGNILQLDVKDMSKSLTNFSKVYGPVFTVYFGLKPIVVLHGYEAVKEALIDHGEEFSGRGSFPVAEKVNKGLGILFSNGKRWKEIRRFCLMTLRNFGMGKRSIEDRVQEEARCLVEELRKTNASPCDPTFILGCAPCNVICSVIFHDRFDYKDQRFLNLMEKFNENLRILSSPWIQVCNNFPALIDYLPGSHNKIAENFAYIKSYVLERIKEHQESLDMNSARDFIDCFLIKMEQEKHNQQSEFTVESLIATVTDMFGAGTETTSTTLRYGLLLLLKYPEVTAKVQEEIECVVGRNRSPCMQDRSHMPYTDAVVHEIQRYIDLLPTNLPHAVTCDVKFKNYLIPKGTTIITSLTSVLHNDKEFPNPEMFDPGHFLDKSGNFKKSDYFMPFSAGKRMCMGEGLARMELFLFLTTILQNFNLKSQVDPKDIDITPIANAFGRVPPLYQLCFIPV
# In short: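 Enzyme activity measured by fluorescence 0.5 h after compound addition, using recombinant CYP2C18 and a specific substrate. Actives from duplicate 10 uM screening were retested in concentration series (top 20 uM); acetonitrile served as negative baseline.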
# [2] = biological target: human CYP2C8, CYP2C8 (gene 1558) (UniProt P10632); test: NVS_ADME_hCYP2C8: NovaScreen (NVS) CYP450-related Enzyme Activity (ADME) Assay for human CYP2C8 (AID 2283104; active = hit-call score of the fitted dose curve at least 0.9, where 1 is the maximum; inactive = score below 0.9)
# Chain of human CYP2C8, CYP2C8 (gene 1558) (P10632 whole entry, looked up): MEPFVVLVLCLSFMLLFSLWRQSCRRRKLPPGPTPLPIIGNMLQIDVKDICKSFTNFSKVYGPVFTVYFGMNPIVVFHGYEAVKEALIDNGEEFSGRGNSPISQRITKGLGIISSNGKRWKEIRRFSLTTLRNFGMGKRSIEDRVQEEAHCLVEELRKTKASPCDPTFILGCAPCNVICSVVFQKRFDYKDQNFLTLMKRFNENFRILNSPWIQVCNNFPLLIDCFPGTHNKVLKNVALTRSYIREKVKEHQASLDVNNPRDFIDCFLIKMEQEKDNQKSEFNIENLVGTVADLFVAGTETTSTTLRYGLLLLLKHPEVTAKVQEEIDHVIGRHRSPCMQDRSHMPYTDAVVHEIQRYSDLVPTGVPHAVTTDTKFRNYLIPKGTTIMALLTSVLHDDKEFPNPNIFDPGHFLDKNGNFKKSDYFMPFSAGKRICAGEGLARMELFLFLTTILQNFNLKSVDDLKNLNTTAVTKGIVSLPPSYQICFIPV
# In short: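 Fluorescence readout of substrate turnover by recombinant CYP2C8 after 0.5 h, baseline acetonitrile. Single-concentration duplicate screen at 10 uM preceded singleton concentration series (max 20 uM) for compounds passing the inhibition threshold.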
# [3] = biological target: human CYP2C9, CYP2C9 (gene 1559) (UniProt P11712); test: NVS_ADME_hCYP2C9: NovaScreen (NVS) CYP450-related Enzyme Activity (ADME) Assay for human CYP2C9 (AID 2283108)
# Chain of human CYP2C9, CYP2C9 (gene 1559) (P11712 whole entry, looked up): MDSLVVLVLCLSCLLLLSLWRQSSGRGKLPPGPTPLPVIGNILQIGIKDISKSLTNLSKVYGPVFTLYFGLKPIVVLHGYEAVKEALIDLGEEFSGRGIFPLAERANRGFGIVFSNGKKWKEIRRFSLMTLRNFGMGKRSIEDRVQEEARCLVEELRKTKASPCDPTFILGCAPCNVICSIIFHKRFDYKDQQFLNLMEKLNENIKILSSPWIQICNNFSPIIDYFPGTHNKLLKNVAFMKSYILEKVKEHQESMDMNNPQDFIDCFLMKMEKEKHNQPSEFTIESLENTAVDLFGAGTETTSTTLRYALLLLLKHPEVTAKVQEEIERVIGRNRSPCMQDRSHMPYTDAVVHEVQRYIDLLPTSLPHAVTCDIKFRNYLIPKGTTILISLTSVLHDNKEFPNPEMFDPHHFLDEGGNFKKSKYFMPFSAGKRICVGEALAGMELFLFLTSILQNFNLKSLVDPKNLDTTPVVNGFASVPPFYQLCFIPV
# In short: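 Fluorescence readout of CYP2C9 activity (SF9-expressed human enzyme) at 0.75 h. The primary screen used 10 uM in duplicate, with concentration-response follow-up for actives; acetonitrile was the negative control.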
# [4] = biological target: Cytochrome P450 2C19 (Homo sapiens) (UniProt P33261); test: NVS_ADME_hCYP2C19: NovaScreen (NVS) CYP450-related Enzyme Activity (ADME) Assay for human CYP2C19 (AID 2283113);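 for AC50: potency for inhibition seen as loss of fluorescent signal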
# In short: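 Recombinant insect-cell-expressed enzyme, fluorescent substrate, 1 h after chemical addition, fluorescence intensity. Baseline = acetonitrile vehicle; activity scored as signal loss. Primary HTS single concentration 10 uM, duplicate; actives retested in concentration series.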
# [5] = biological target: rat CYP1A2, Cyp1a2 (gene 24297) (UniProt P04799); test: NVS_ADME_rCYP1A2: NovaScreen (NVS) CYP450-related Enzyme Activity (ADME) Assay for rat CYP1A2 (AID 2283115)
# Chain of rat CYP1A2, Cyp1a2 (gene 24297) (P04799 whole entry, looked up): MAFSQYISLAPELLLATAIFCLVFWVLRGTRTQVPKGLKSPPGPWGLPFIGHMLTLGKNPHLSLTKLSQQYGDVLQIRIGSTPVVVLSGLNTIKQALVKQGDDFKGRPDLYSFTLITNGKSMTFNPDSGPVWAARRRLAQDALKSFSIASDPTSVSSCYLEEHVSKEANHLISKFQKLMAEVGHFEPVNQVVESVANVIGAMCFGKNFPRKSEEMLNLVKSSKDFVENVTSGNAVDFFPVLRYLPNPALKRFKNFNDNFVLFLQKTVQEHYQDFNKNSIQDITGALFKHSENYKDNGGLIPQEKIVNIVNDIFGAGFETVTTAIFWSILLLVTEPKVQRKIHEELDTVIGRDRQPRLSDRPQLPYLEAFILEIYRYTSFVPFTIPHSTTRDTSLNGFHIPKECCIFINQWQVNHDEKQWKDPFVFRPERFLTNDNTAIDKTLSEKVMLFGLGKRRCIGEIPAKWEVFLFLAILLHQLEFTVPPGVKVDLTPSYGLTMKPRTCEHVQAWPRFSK
# Protocol: (§1) NVS_ADME_rCYP1A2 is a biochemical, single-readout assay that uses extracted gene-proteins in a cell-free assay. Measurements were taken 1 hour after chemical dosing in a 96-well plate.NVS_ADME_rCYP1A2 is one of one assay component(s) measured or calculated from the NVS_ADME_rCYP1A2 assay. It is designed to make measurements of enzyme activity, a form of enzyme reporter, as detected with fluorescence intensity signals by Fluorescence technology.Data from the assay component NVS_ADME_rCYP1A2 was analyzed into 1 assay endpoint. This assay endpoint, NVS_ADME_rCYP1A2, was analyzed in the positive analysis fitting direction relative to Acetonitrile as the negative control and baseline of activity. Using a type of enzyme reporter, loss-of-signal activity can be used to understand changes in the enzymatic activity as they relate to the gene Cyp1a2. Furthermore, this assay endpoint can be referred to as a primary readout, because this assay has produced multiple assay endpoints where this one serves a enzymatic activity function. To generalize the intended target to other relatable targets, this assay endpoint is annotated to the cyp intended target family, where the subfamily is xenobiotic metabolism.
# Binding assays used specific radioligands (tritiated, iodinated) with non-radioactive competitive displacement ligands in agonist or antagonist protocols (as indicated) and various reference compounds and inhibitors to titrate specific binding to receptors and transporters. Most enzyme assays (CYPs, kinases, phosphatases, proteases, HDACs) used recombinant protein and specific substrates (fluorescence mostly, some colorimetric and radioactive) and inhibitors, followed by a biochemical separation of substrate and product. All assays for the biochemical HTS were initially run in duplicate at a single concentration (10 uM for CYP450 assays and 25 uM for all others). […] Each assay was run with positive and negative controls, and concurrent controls on every plate. The follow-up (secondary) screen tested active chemical-pairs in concentration series, as well as a few additional assays not tested in the primary screen, some selected negative inactives, and several cases re-run in the concentration series for confirmatory purposes.
# [6] = biological target: human CYP2J2, CYP2J2 (gene 1573) (UniProt P51589); test: NVS_ADME_hCYP2J2: NovaScreen (NVS) CYP450-related Enzyme Activity (ADME) Assay for human CYP2J2 (AID 2283106)
# Chain of human CYP2J2, CYP2J2 (gene 1573) (P51589 whole entry, looked up): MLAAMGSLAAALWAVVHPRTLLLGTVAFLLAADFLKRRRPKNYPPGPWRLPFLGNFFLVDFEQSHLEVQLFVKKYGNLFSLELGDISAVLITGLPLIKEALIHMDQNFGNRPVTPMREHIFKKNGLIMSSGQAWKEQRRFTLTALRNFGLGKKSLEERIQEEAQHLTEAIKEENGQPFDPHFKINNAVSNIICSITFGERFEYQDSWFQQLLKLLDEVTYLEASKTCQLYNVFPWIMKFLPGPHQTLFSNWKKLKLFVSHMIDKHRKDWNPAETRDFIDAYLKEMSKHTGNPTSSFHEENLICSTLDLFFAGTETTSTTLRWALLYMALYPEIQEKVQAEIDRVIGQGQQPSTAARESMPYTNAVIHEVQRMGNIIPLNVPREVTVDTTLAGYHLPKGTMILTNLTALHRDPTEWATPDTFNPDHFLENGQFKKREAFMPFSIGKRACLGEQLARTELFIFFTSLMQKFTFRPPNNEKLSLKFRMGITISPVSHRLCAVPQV
# Protocol: as §1, with “NVS_ADME_hCYP2J2” for “NVS_ADME_rCYP1A2”, “plate.NVS_ADME_hCYP2J2” for “plate.NVS_ADME_rCYP1A2”, “NVS_ADME_hCYP2J2,” for “NVS_ADME_rCYP1A2,”, “CYP2J2.” for “Cyp1a2.”
# Binding assays used specific radioligands (tritiated, iodinated) with non-radioactive competitive displacement ligands in agonist or antagonist protocols (as indicated) and various reference compounds and inhibitors to titrate specific binding to receptors and transporters. Most enzyme assays (CYPs, kinases, phosphatases, proteases, HDACs) used recombinant protein and specific substrates (fluorescence mostly, some colorimetric and radioactive) and inhibitors, followed by a biochemical separation of substrate and product. All assays for the biochemical HTS were initially run in duplicate at a single concentration (10 uM for CYP450 assays and 25 uM for all others). Assay-chemical combinations meeting a pre-defined threshold (e.g., 30% inhibition and other criteria defined below) were then run in singleton concentration-response format with maximum concentration of 20 uM for CYPs and 50 uM for all others. Each assay was run with positive and negative controls, and concurrent controls on every plate. The follow-up (secondary) screen tested active chemical-pairs in concentration series, as well as a few additional assays not tested in the primary screen, some selected negative inactives, and several cases re-run in the concentration series for confirmatory purposes.
# [7] = biological target: human CYP2D6, CYP2D6 (gene 1565) (UniProt P10635); test: NVS_ADME_hCYP2D6: NovaScreen (NVS) CYP450-related Enzyme Activity (ADME) Assay for human CYP2D6 (AID 2283107)
# Chain of human CYP2D6, CYP2D6 (gene 1565) (P10635 whole entry, looked up): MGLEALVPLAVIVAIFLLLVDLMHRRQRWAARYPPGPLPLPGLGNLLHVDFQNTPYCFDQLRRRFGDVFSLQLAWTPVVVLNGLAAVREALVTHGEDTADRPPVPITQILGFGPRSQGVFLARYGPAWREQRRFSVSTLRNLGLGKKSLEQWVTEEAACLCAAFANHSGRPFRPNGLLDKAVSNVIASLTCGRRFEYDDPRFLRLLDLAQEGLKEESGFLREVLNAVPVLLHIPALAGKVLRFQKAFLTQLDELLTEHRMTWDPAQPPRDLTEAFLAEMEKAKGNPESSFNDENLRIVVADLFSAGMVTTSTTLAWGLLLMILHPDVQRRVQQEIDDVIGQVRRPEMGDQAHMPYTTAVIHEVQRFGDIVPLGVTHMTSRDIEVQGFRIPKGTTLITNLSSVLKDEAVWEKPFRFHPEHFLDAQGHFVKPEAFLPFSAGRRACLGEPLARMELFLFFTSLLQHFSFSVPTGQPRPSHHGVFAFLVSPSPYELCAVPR
# In short: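 Fluorescence intensity read 1 h post-dosing; insect-cell-expressed recombinant protein with fluorogenic substrate, no cells. Activity is scored as signal loss relative to acetonitrile baseline, first at a single 10 uM concentration in duplicate, then as concentration series for confirmed actives.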
# [8] = biological target: rat CYP2A2, Cyp2a2 (gene 24895) (UniProt P15149); test: NVS_ADME_rCYP2A2: NovaScreen (NVS) CYP450-related Enzyme Activity (ADME) Assay for rat CYP2A2 (AID 2283116)
# Chain of rat CYP2A2, Cyp2a2 (gene 24895) (P15149 whole entry, looked up): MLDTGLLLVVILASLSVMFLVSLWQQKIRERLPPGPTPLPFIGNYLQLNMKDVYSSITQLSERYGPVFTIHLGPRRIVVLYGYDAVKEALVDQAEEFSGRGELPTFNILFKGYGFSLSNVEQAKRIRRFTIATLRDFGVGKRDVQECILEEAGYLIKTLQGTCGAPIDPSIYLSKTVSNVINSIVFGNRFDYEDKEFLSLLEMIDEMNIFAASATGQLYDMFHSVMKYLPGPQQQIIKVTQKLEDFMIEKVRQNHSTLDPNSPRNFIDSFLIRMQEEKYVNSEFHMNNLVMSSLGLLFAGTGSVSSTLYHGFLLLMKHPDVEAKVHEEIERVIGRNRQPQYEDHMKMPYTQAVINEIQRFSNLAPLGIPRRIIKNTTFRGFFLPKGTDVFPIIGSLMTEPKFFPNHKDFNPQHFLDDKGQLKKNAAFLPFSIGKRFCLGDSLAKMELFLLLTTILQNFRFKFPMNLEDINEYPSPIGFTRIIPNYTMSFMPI
# In short: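 Compounds first tested in duplicate at 10 uM, then in singleton concentration series up to 20 uM when over threshold. Activity of the recombinant enzyme read by fluorescence at 0.2 h, normalised to acetonitrile vehicle.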
# [9] = biological target: human CYP4F12, CYP4F12 (gene 66002) (UniProt Q9HCS2); test: NVS_ADME_hCYP4F12: NovaScreen (NVS) CYP450-related Enzyme Activity (ADME) Assay for human CYP4F12 (AID 2283111)
# Chain of human CYP4F12, CYP4F12 (gene 66002) (Q9HCS2 whole entry, looked up): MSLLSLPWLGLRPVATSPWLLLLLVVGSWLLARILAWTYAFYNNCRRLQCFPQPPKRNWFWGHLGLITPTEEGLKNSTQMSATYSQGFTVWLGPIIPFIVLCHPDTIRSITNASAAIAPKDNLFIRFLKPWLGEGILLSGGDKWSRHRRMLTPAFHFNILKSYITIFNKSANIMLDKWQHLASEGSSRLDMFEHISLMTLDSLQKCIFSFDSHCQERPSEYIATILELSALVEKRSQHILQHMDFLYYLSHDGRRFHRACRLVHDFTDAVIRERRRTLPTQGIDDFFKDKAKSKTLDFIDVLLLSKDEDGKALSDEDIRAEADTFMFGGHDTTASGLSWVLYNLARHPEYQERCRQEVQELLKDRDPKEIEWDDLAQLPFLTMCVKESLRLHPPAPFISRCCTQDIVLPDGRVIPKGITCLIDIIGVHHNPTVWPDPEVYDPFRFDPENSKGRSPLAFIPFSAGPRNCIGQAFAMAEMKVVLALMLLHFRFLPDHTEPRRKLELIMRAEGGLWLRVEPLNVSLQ
# In short: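 Recombinant enzyme with a fluorescent substrate, signal read at 0.5 h post-dose; activity loss analysed relative to acetonitrile. Compounds first run in duplicate at 10 uM, with follow-up concentration-response testing of actives.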
# [10] = biological target: Cytochrome P450 3A4 (Homo sapiens) (UniProt P08684); test: NVS_ADME_hCYP3A4: NovaScreen (NVS) CYP450-related Enzyme Activity (ADME) Assay for human CYP3A4 (AID 2283110)
# Chain of Cytochrome P450 3A4 (Homo sapiens) (P08684 whole entry, looked up): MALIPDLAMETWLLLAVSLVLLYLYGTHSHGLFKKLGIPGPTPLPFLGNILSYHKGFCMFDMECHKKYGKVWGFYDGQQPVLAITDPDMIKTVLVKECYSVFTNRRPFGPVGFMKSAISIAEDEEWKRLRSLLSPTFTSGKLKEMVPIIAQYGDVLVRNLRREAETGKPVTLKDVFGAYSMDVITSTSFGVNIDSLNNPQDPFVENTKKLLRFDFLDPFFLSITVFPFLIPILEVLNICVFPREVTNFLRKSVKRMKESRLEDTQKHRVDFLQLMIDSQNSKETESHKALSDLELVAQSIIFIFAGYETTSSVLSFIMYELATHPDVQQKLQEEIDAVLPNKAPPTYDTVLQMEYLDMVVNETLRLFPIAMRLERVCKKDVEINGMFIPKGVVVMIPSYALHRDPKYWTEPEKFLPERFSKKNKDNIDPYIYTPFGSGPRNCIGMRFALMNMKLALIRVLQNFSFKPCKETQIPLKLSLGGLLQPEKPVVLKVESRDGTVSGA
# In short: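 Compounds screened in duplicate at 10 uM, with follow-up concentration-response for actives, against insect-cell-expressed recombinant enzyme. Activity read by fluorescence 0.33 h after dosing; loss of signal versus acetonitrile control indicates inhibition.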
structure (smiles),measurement,setting,value
COC(=O)N(OC)c1ccccc1COc1ccn(-c2ccc(Cl)cc2)n1,AC50,[1],784 nM (active)
same,outcome,[2],inactive
same,AC50,[3],1.26 µM (active)
same,AC50,[4],720 nM (active)
COP(=S)(OC)Oc1nc(Cl)c(Cl)cc1Cl,outcome,[1],inactive
same,AC50,[4],10000 nM (active)
same,outcome,[5],inactive
CCCC1COC(Cn2cncn2)(c2ccc(Cl)cc2Cl)O1 (stereo not given),AC50,[1],2150 nM (active)
same,outcome,[6],inactive
same,AC50,[7],13900 nM (active)
same,AC50,[3],1.65 µM (active) and 4.57 µM (active)
same,AC50,[4],721 nM (active)
same,AC50,[8],106 nM (active) and 102 nM (active)
CNC(=S)S,outcome,[1],inactive
same,outcome,[3],inactive
same,AC50,[4],7580 nM (active)
O=C(Nc1ccccc1)Nc1ccnc(Cl)c1,AC50,[6],2150 nM (active)
same,AC50,[3],2.46 µM (active)
same,outcome,[5],inactive
CS/C(C)=N/OC(=O)N(C)SN(C)C(=O)O/N=C(\C)SC,AC50,[6],2790 nM (active)
same,AC50,[7],934 nM (active)
same,AC50,[3],5.64 µM (active)
same,outcome,[9],inactive
same,AC50,[4],3430 nM (active)
C=CCC1=C(C)[C@@H](OC(=O)[C@@H]2[C@@H](C=C(C)C)C2(C)C)CC1=O,AC50,[7],10000 nM (active)
same,AC50,[3],5.73 µM (active)
same,AC50,[4],6390 nM (active)
CCCN(CCC)c1c([N+](=O)[O-])cc(S(N)(=O)=O)cc1[N+](=O)[O-],AC50,[1],2710 nM (active)
same,AC50,[2],4890 nM (active)
same,outcome,[10],inactive
same,AC50,[4],1.34 µM (active) [middle of 4 runs]
OC(c1ccc(Cl)cc1)(c1cncnc1)c1ccccc1Cl (stereo not given),AC50,[1],6020 nM (active)
same,AC50,[2],10000 nM (active)
same,AC50,[6],2260 nM (active)
same,AC50,[3],2.35 µM (active)
same,AC50,[10],3870 nM (active)
same,AC50,[4],136 nM (active)
same,AC50,[8],53.4 nM (active)
COC(=O)C(C)Oc1ccc(Oc2ccc(Cl)cc2Cl)cc1 (stereo not given),AC50,[4],10 µM (active) and 14.1 µM (active) and 7.91 µM (active)
Oc1ccccc1-c1ccccc1,outcome,[8],inactive
C=CC1(C)OC(=O)N(c2cc(Cl)cc(Cl)c2)C1=O (stereo not given),outcome,[10],inactive
same,AC50,[4],5.01 µM (active) and 10 µM (active) and 1.87 µM (active)
CCOP(=S)(OCC)SCn1c(=O)oc2cc(Cl)ccc21,AC50,[1],1460 nM (active)
same,outcome,[6],inactive
same,AC50,[7],2800 nM (active)
same,AC50,[3],1.8 µM (active)
same,AC50,[4],215 nM (active)
same,outcome,[5],inactive
same,AC50,[8],10000 nM (active)
CCCCOC(=O)c1ccccc1C(=O)OCCCC,outcome,[2],inactive
same,AC50,[4],6.73 µM (active) and 7.37 µM (active)
same,outcome,[8],inactive
CO/C=C(/C(=O)OC)c1ccccc1Oc1cc(Oc2ccccc2C#N)ncn1,AC50,[1],5500 nM (active)
same,outcome,[3],inactive
same,outcome,[10],inactive
COc1nc(C)nc(NC(=O)NS(=O)(=O)c2ccccc2CCC(F)(F)F)n1,outcome,[3],inactive
CCc1nn(C)c(C(=O)NCc2ccc(C(C)(C)C)cc2)c1Cl,outcome,[2],inactive
O=C(O)c1nc(Cl)ccc1Cl,outcome,[10],inactive
same,outcome,[4],inactive
CC(C)Oc1cc(-n2nc(C(C)(C)C)oc2=O)c(Cl)cc1Cl,outcome,[4],inactive
